Here are results for nine molecules from PubChem BioAssay.

Calls of active or inactive are those of the source.

Assay [1] in a line: optical density shifts of acrAB sulA E. coli – strain DRC41, OD650, 48 h, E. coli filamentation inducer project, primary screen (AID 1152).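 Also: E. coli MC1000 strain DRC41 lacking acrAB efflux pump and sulA.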 To be noted: higher = more signal, called active from +8 up or from −8 down.
A short description of assay [2]: probe aLefty1 binding on compound microarray – biochemical, small-molecule microarray, 635/667 nm fluorescence, primary screen (AID 1153).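 Also: score merges spot fluorescence with signal-to-noise ratio from the scanned slide images.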 Conditions: higher = more signal.
Assay [3] in a line: plasmodial surface anion channel blockers, osmotic lysis – cell-based, P. falciparum Indochina, OD700, 1 h, primary screen (AID 1154). To be noted: P. falciparum Indochina infected RBC osmotic lysis, higher = more signal, called active from +8 up or from −8 down.
Assay [4] is described as follows: plasmodial surface anion channel blockers, osmotic lysis – cell-based, P. falciparum Indochina, OD700, 2 h, primary screen (AID 1155).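 Also: lysis reports solute entry through the parasite surface anion channel PSAC.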 Conditions: P. falciparum Indochina infected erythrocytes, higher = more signal, called active from +8 up or from −8 down.
Assay [5] in a line: changes in parasitized red cell lysis, either direction – P. falciparum Indochina, OD700, 3 h, PSAC antagonist project, primary screen (AID 1156). To be noted: P. falciparum-infected erythrocytes, osmotic lysis, higher = more signal, called active from +8 up or from −8 down.
A short description of assay [6]: plasmodial surface anion channel blockers, osmotic lysis – cell-based, P. falciparum Indochina, OD700, 18 h, primary screen (AID 1157). To be noted: P. falciparum Indochina infected erythrocytes, osmotic lysis OD700, 18 h; higher = more signal, called active from +8 up or from −8 down.
Assay [7] is described as follows: S6 kinase pathway phospho-S6 level changes – cell-based, A549, cytoblot, luminescence, serum-stimulated, primary screen (AID 1158).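 Also: serum-stimulated A549 lung adenocarcinoma cells; signal is phosphorylated S6 detected by cytoblot immunostaining with HRP secondary.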 Conditions: 5 h, higher = more signal.
The target in assay [8] is NADPH oxidase 2 (Homo sapiens) (UniProt P04839). Briefly: compounds shifting NOX2 Amplex Red fluorescence – cell-based, HEK293-NOX2, PMA-stimulated, NOX inhibitor project, primary screen (AID 1159). Also: test concentration not given here. Conditions: 45 min, higher = more signal, called active from +8 up or from −8 down.
NADPH oxidase 2 (Homo sapiens), sequence (P04839 whole entry, looked up): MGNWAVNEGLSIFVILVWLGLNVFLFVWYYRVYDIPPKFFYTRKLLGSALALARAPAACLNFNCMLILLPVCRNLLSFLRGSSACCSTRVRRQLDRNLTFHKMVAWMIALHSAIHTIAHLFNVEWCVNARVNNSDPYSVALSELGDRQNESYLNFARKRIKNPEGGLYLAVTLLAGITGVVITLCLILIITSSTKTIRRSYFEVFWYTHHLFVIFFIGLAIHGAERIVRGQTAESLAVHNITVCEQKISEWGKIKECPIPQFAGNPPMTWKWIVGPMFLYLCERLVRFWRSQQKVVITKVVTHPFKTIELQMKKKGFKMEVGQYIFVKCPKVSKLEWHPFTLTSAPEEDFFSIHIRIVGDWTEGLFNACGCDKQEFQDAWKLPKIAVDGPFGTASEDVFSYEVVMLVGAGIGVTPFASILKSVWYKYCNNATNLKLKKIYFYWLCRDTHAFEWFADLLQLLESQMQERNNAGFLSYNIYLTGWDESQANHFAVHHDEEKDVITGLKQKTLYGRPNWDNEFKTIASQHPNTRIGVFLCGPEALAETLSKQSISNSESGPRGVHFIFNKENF
Assay [9] addresses NADPH oxidase 4 (Homo sapiens) (UniProt Q9NPH5). Nature of the assay: compounds shifting NOX4 Amplex Red fluorescence – cell-based, HEK293-NOX4, tetracycline-induced, NOX inhibitor project, primary screen (AID 1160). Conditions: HEK293-NOX4, Amplex Red H2O2 fluorescence, 45 min; higher = more signal, called active from +8 up or from −8 down.
The target in assay [10] is NADPH oxidase 5 (Homo sapiens) (UniProt Q96PH1). Nature of the assay: compounds shifting NOX5 Amplex Red fluorescence – cell-based, HEK293-NOX5, NOX inhibitor project, primary screen (AID 1161). Conditions: HEK293-NOX5, ionomycin, 45 min, higher = more signal.
NADPH oxidase 5 (Homo sapiens), sequence (Q96PH1 whole entry, looked up): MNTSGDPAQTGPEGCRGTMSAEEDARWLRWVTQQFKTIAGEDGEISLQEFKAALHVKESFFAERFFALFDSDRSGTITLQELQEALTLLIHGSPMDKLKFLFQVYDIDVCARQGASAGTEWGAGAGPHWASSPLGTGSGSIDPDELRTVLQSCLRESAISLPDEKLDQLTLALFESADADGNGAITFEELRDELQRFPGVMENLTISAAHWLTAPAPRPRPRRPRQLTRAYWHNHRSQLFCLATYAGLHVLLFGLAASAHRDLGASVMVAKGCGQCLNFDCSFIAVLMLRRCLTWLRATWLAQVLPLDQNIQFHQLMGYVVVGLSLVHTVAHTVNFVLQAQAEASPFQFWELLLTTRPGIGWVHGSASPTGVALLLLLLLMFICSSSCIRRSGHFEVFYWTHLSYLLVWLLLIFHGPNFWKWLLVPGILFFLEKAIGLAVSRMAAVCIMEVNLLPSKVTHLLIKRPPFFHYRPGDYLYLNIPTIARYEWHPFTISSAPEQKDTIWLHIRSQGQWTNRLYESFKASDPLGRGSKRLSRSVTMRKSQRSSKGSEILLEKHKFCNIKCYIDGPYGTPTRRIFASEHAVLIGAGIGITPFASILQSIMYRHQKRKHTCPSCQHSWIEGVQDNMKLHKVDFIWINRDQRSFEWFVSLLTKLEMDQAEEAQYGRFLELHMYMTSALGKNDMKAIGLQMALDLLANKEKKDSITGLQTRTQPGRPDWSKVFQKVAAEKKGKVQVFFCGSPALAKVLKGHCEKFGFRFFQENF
Assay [11] can be described thus: compound effects on lung adenocarcinoma cell viability – A549, calcein-AM fluorescence, 48 h, basal, profiling panel (AID 1162). Also: test concentration not given here. To be noted: higher = more signal.
The nature of assay [12]: compound effects on differentiated 3T3-L1 adipocyte viability – cell-based, 3T3-L1 adipocytes, calcein-AM fluorescence, 48 h, basal, profiling panel (AID 1163). Also: test concentration not given here. Conditions: 3T3-L1 adipocytes viability, higher = more signal.
Assay [13] can be described thus: compound effects on hepatocellular carcinoma cell viability – HepG2, calcein-AM fluorescence, 48 h, basal, profiling panel (AID 1164). Also: test concentration not given here. To be noted: higher = more signal.
Assay [14] can be described thus: compound effects on multiple myeloma cell viability – MM1S, calcein-AM fluorescence, 48 h, basal, profiling panel (AID 1165). Also: test concentration not given here. Conditions: higher = more signal.
A short description of assay [15]: calcein-AM signal in unstimulated myeloma cells – cell-based, calcein-AM fluorescence, 48 h, PK04 Diversity Set, profiling panel (AID 1166).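 Also: cells grown under basal conditions without added stimulus; test concentration not given here.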 To be noted: RPMI8226 myeloma viability, higher = more signal.
Assay [16] can be described thus: JC-1 mitochondrial signal, unstimulated HepG2 cells – cell-based, JC-1 fluorescence, 24 h, 100 nL compound, profiling panel (AID 1167). Also: test concentration not given here. To be noted: HepG2 mitochondrial potential, higher = more signal.
Assay [17] can be described thus: JC-1 mitochondrial signal, unstimulated adipocytes – cell-based, JC-1 fluorescence, 3T3-L1 adipocytes, 24 h, 100 nL compound, profiling panel (AID 1168). Also: test concentration not given here. Conditions: JC-1 mitochondrial fluorescence, higher = more signal, called active from +8 up or from −8 down.
The nature of assay [18]: JC-1 mitochondrial signal, unstimulated myeloma cells – cell-based, JC-1 fluorescence, RPMI8226, 24 h, 100 nL compound, profiling panel (AID 1169). Also: test concentration not given here. To be noted: JC-1 mitochondrial potential fluorescence, higher = more signal.
The nature of assay [19]: JC-1 mitochondrial signal, unstimulated MM1S myeloma – cell-based, JC-1 fluorescence, 24 h, 100 nL compound, profiling panel (AID 1170). Also: test concentration not given here. Conditions: MM1S mitochondrial potential, higher = more signal.
Assay [20] is described as follows: resazurin metabolic signal in A549 cells – cell-based, resazurin fluorescence, 24 h, PK04 Diversity Set, profiling panel (AID 1171). Also: test concentration not given here. Conditions: A549 viability, higher = more signal, called active from +8 up or from −8 down.

NADPH oxidase 4 (Homo sapiens), sequence (Q9NPH5 whole entry, looked up): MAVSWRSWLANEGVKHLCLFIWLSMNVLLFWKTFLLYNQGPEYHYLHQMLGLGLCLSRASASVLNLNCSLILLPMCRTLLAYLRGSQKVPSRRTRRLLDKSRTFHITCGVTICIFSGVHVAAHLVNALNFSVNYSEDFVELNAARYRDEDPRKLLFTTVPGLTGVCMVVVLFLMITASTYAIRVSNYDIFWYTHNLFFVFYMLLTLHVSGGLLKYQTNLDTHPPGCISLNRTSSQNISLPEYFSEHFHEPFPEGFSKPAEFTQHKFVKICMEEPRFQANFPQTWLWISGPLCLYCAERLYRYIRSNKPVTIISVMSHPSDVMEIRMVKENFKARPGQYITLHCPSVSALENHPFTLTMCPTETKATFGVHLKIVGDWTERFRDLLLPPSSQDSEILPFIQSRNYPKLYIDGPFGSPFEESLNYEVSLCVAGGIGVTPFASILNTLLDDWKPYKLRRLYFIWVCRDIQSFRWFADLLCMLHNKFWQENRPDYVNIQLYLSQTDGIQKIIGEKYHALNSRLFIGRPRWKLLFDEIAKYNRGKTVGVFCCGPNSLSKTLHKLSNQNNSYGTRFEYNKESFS

For `C=C(CCCC)C(=O)CC[C@@H](OC(=O)c1ccccc1-c1ccccc1C(=O)O)c1cccc(OCCO)c1`, the z-score in [1] is -0.397 (inactive); in assay [3], 22.3 (active); in [4], 4.27 (inactive); in assay [5], 1.11 (inactive); in [6] it was 0.896 (inactive); in [7], -0.348. Also, the z-score in assay [8] is 2.86 (inactive); in assay [9], -0.351 (inactive); in [10], -1.08; in [11] it was 0.78; in assay [12], 1.12; in assay [13] it was 0.215. Further, the z-score in assay [14] is -3.41; in [15], -3.91; in assay [16], -1.88; in assay [17], 0.584 (inactive); in assay [18], -0.694; in [19] it was 0.0735. In assay [20], the z-score is 0.675 (inactive). In assay [2], this molecule showed a composite z-score of -0.168.

For the molecule `COc1cc(CO)cc(I)c1O[C@H]1C=C(C(=O)NCCO)C[C@@H](NCc2ccccc2F)[C@@H]1O`, the z-score in assay [1] is 1.96 (inactive); in assay [3], 22.2 (active); in [4] it was 4.37 (inactive); in assay [5], 3.59 (inactive); in assay [6] it was 1.09 (inactive); in [7] it was 0.51. In addition, the z-score is 0.0575 (inactive) in assay [8]; -0.344 (inactive) in assay [9]; -1.69 in assay [10]; 0.687 in assay [11]; -0.512 in assay [12]; 0.496 in assay [13]. Moreover, the z-score in [14] is 0.0067; in assay [15], 0.12; in assay [16], -0.0312; in [17], -0.561 (inactive); in [18] it was 0.231; in assay [19], -1.59. The z-score in assay [20] was 0.106 (inactive). The molecule also showed a composite z-score in assay [2] of -0.117.

`CC(C)C[C@@H]1NC(=O)[C@H]2C[C@@H](C(=O)NCCCCCC[N+](C)(C)C)[C@@H](c3cccc(OCCO)c3)N2C1=O`: the z-score in assay [1] is 0.898 (inactive); in assay [3], 6.18 (inactive); in assay [4] it was 0.596 (inactive); in [5] it was 0.853 (inactive); in assay [6], 0.251 (inactive); in assay [7] it was -0.214. The z-score in [8] was 1.67 (inactive); in assay [9], 0.95 (inactive); in [10], 1.3; in [11] it was -0.53; in assay [12], 0.282; in [13], 0.0659. The z-score in [14] was -0.804; in [15], -0.0361; in [16], -0.474; in assay [17] it was 0.0908 (inactive); in [18] it was -0.271; in [19], -0.34. For the same molecule, in assay [20], the z-score is 1.24 (inactive). The same molecule registered a composite z-score in [2] of -0.64.

Turning to `CC(C)N1CC=CC23O[C@@H]4C=CCOC(=O)[C@@H]4[C@H]2C(=O)N(C(C)CO)[C@@H]3C1=O` (stereo not given in full), the z-score in assay [1] is -0.32 (inactive); in assay [3], 0.287 (inactive); in [4], 0.0397 (inactive); in [5] it was 0.112 (inactive); in assay [6] it was 0.111 (inactive); in assay [7], 0.74. Further, the z-score was 0.67 (inactive) in assay [8]; 0.266 (inactive) in assay [9]; 0.393 in assay [10]; -0.327 in [11]; -0.153 in assay [12]; -0.719 in assay [13]. The z-score is 1.15 in assay [14]; -0.186 in assay [15]; -0.664 in [16]; -0.668 (inactive) in assay [17]; -0.166 in assay [18]; 0.462 in [19]. Besides, in assay [20], the z-score was 0.226 (inactive). In assay [2], the composite z-score is 0.233.

Turning to `COC1(C)CN(Cc2ccccc2Br)[C@H](/C=C/c2ccccc2)[C@H](Cc2ccccc2)O1` (stereo not given in full), the z-score in assay [1] was 1.16 (inactive); in [3], 0.787 (inactive); in [4] it was 0.669 (inactive); in assay [5], 0.911 (inactive); in [6], -0.0143 (inactive); in assay [7], 0.52. The z-score was -0.112 (inactive) in assay [8]; 0.76 (inactive) in [9]; -0.271 in assay [10]; 0.411 in [11]; 1.2 in assay [12]; 0.875 in assay [13]. Besides, the z-score in [14] is -0.245; in [15] it was -0.0348; in assay [16] it was -0.545; in assay [17] it was -0.35 (inactive); in [18] it was -0.19; in assay [19] it was -0.861. Also, in assay [20], the z-score was 0.494 (inactive). For the same molecule, in assay [2], the composite z-score was -0.31.

Turning to `NCCCCCCNC(=O)[C@H]1C[C@H]2C(=O)N[C@@H](Cc3ccccc3)C(=O)N2[C@H]1c1ccc(O)cc1`, the z-score in assay [1] is 1.42 (inactive); in assay [3], 4.21 (inactive); in assay [4], -0.243 (inactive); in assay [5], 0.731 (inactive); in assay [6] it was -2.2 (inactive); in [7], 0.316. For the same molecule, the z-score was 1.81 (inactive) in assay [8]; 1.38 (inactive) in assay [9]; 2.31 in assay [10]; 0.0513 in [11]; 0.565 in assay [12]; -0.623 in assay [13]. The z-score in assay [14] is 0.675; in [15], 0.337; in [16], -0.424; in [17] it was 0.0433 (inactive); in assay [18], -1; in assay [19], -0.119. For the same molecule, in assay [20], the z-score was 1.18 (inactive). Besides, the composite z-score in assay [2] was -0.0094.

Take `CO[C@H]1O[C@H](CO)[C@@H](OC(=O)Nc2ccc(C(F)(F)F)cc2)[C@H](OC(=O)Nc2ccc3c(c2)OCO3)[C@H]1OC(=O)Nc1ccc2c(c1)OCO2`: the z-score in assay [1] is -0.463 (inactive); in [3] it was 7.33 (inactive); in assay [4], 0.993 (inactive); in assay [5], 0.61 (inactive); in assay [6], 0.619 (inactive); in [7] it was -0.388. For the same molecule, the z-score is -4.33 (inactive) in [8]; -0.99 (inactive) in [9]; -1.82 in [10]; -2.28 in [11]; 0.758 in assay [12]; -2.3 in assay [13]. The z-score is -2.85 in assay [14]; -2.66 in assay [15]; -0.17 in [16]; 0.298 (inactive) in [17]; -0.999 in [18]; -1.01 in [19]. In addition, the z-score in assay [20] is -3.17 (inactive). In assay [2], this molecule displayed a composite z-score of 0.662.

For the molecule `CC(=O)NCCCC[C@@H]1NC(=O)[C@@H]2C[C@H](C(=O)O)[C@H](c3ccc(O)cc3)N2C1=O`, the z-score in [1] was 0.139 (inactive); in [3], 1.15 (inactive); in [4], 0.508 (inactive); in [5], 1.08 (inactive); in assay [6], 0.275 (inactive); in assay [7] it was -0.544. The z-score is 1.03 (inactive) in assay [8]; -1.04 (inactive) in [9]; 0.422 in assay [10]; 0.0665 in [11]; 0.384 in assay [12]; -0.552 in assay [13]. Also, the z-score in [14] is 0.421; in assay [15] it was -0.105; in assay [16], -1.14; in [17], -0.352 (inactive); in assay [18] it was 0.667; in [19], 0.237. Besides, the z-score in assay [20] was -0.179 (inactive). Also, the composite z-score in assay [2] stood at 0.202.

Turning to `C=CCNC(=O)[C@@H]1[C@H]2C(=O)O[C@H](c3ccccc3)[C@H](c3ccccc3)N2[C@H](c2ccc(OCCO)cc2)[C@@]12C(=O)N(C(=O)OCCOC)c1ccc(C#CC3=CCCCC3)cc12`, the z-score in assay [1] is -0.892 (inactive); in assay [3] it was 6.2 (inactive); in [4], 2.12 (inactive); in assay [5], 0.669 (inactive); in assay [6], 1.46 (inactive); in [7], 0.0846. Also, the z-score in assay [8] is 1.13 (inactive); in assay [9], -0.0729 (inactive); in [10], 1.69; in [11], -0.549; in [12] it was -0.354; in assay [13], 0.0468. For the same molecule, the z-score in assay [14] was -1.45; in assay [15], -1.59; in assay [16], -0.893; in assay [17] it was -0.0381 (inactive); in [18] it was -0.814; in assay [19] it was -1.57. In addition, the z-score in assay [20] was -1.01 (inactive). Besides, the composite z-score in assay [2] came to 0.173.
